Screening data: PubChem, several laboratories
tim10-1 inh – growth inhibitors of tim10-1 mutant yeast, primary screen, luminescence, uHTS; actives 2.2% (n = 330,000); AID 463190, 2010; inhibition, % at 20 µM; S. cerevisiae tim10-1 ts strain growth, BacTiter-Glo, 24 h;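 active = inhibition of at least 40%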;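 note: mutant grown at 25 °C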
V-ATPase pH – regulators of yeast V-ATPase proton pumping, primary screen, pHLuorin cytosolic pH fluorescence; S. cerevisiae; response, % at 10 µM; actives 0.37% (n = 350,000); AID 504577, 2011; in the data active = response mostly above about 7.3%, no sharp cut-off; inactive = mostly below about 5.4%; note: actives read high
NALP1 inh – NALP1 inflammasome inhibitors in reconstituted yeast, colorimetric, S. cerevisiae, triplicate retest; actives 0.61% (n = 280,000); inhibition, % at 10 µM; AID 2071, 2009; S. cerevisiae NALP1/ASC/caspase-1 growth, X-gal OD620, 72 h; in the data active = inhibition mostly above about 24%, no sharp cut-off; inactive = mostly below about 32%
tim23-1 inh – growth inhibitors of tim23-1 mutant yeast, primary screen, luminescence, uHTS; actives 1.3% (n = 330,000); S. cerevisiae tim23-1 growth, BacTiter-Glo luminescence, 24 h; inhibition, % at 20 µM;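 active = growth inhibition of the mutant yeast at or above 50%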;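 note: temperature-sensitive mutant grown at 25 °C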
NLRP3 yeast inh – NALP3 inflammasome inhibitors in reconstituted yeast, primary screen, luminescence, uHTS; Yeast reconstituted NLRP3/ASC/caspase-1, beta-gal luminescence, 24 h; inhibition, % at 10 µM; actives 0.39% (n = 330,000); AID 2825, 2010;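 active = inhibition of 50% or more; inactive = inhibition below 50%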
TIM10 inh – growth inhibitors of isogenic TIM10 control yeast, primary screen, counter-screen for tim10-1 yeast inhibitor project, luminescence, uHTS; S. cerevisiae TIM10 strain growth, BacTiter-Glo luminescence, 24 h; inhibition, % at 10 µM; actives 1.4% (n = 330,000); AID 463195, 2010;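 active = inhibition of 40% or more at the single tested concentration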;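 note: wild-type TIM10 isogenic control strain grown at permissive 25 °C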
NALP3 confirm – NALP3 inhibitors retested in yeast, confirmation, luminescence, single concentration; actives 81% (n = 1,300); AID 435006, 2010; inhibition, % at 10 µM; shares compounds with NLRP3 yeast inh; yeast expressing human NALP3; in the data active = inhibition above about 48%
Casp1-ASC yeast – CASP1-PYCARD signaling inhibition in yeast, confirmatory test, counterassay for NLRP3 inhibitor program, one-dose; shares compounds with NLRP3 yeast inh; yeast expressing Caspase-1-ASC, luminescence counter screen; inhibition, % at 10 µM; actives 66% (n = 1,000); AID 488784, 2010
NALP3 yeast rt – NALP3 inhibitors in yeast, repeat test, confirmation, luminescence, single concentration, retest; shares compounds with NLRP3 yeast inh; yeast expressing human NALP3, luminescence read-out; inhibition, % at 10 µM; actives 53% (n = 1,000); AID 488794, 2010
Hits are given with their value. A selection: hits, their analogues and other compounds. The true share with any hit is near 4.2%. Cut-off read from the data, not from the text of the source, unless noted: active = inhibition above about 50%; inactive = the rest.

How did CC1CCC2(CC1)NC(=O)N(NC(=O)C1CCN(C(=O)c3ccc(Cl)cc3)CC1)C2=O (configuration not stated) do in these assays?
tim10-1 inh: inactive; V-ATPase pH: inactive; tim23-1 inh: inactive; NLRP3 yeast inh: inactive; TIM10 inh: inactive

What do the screens show for `C[C@]12CC[C@H](O)CC1=CCC1C2CC[C@@]2(C)C1CCC21OCCO1` (some centres not stated)?
tim10-1 inh: inactive; V-ATPase pH: inactive; tim23-1 inh: inactive; NLRP3 yeast inh: 57; TIM10 inh: inactive; NALP3 confirm: 63

Results for Cc1cc(C)[n+](-c2ccc(Oc3ccccc3)c(S(=O)(=O)[O-])c2)[nH]1 ?
tim10-1 inh: inactive; V-ATPase pH: inactive; NALP1 inh: inactive; tim23-1 inh: inactive; NLRP3 yeast inh: inactive; TIM10 inh: inactive

Results for COc1ccc(N2CCN(C(CNS(=O)(=O)c3ccccc3)c3ccccc3)CC2)cc1 (configuration not stated) ?
tim10-1 inh: inactive; V-ATPase pH: inactive; NALP1 inh: inactive; tim23-1 inh: inactive; NLRP3 yeast inh: inactive; TIM10 inh: inactive

Results for C=C(CC[C@@H](O)C(C)(C)O)[C@H]1CC[C@]2(C)[C@@H]1CCC1[C@@]3(C)CC[C@H](O)C(C)(C)C3CC[C@]12C (some centres not stated) ?
tim10-1 inh: inactive; V-ATPase pH: inactive; tim23-1 inh: inactive; NLRP3 yeast inh: 58; TIM10 inh: inactive; NALP3 confirm: inactive; Casp1-ASC yeast: inactive; NALP3 yeast rt: inactive

How did CC1(C)Cc2c(ccc3ccccc23)C(c2cc3ccccc3oc2=O)=N1 do in these assays?
tim10-1 inh: inactive; V-ATPase pH: inactive; NALP1 inh: 34.1; tim23-1 inh: inactive; NLRP3 yeast inh: inactive; TIM10 inh: inactive

How did COc1ccccc1C(=O)Nc1nnc(-c2ccco2)s1 do in these assays?
tim10-1 inh: inactive; V-ATPase pH: inactive; NALP1 inh: inactive; tim23-1 inh: inactive; NLRP3 yeast inh: 56; TIM10 inh: inactive; NALP3 confirm: 57; Casp1-ASC yeast: 68; NALP3 yeast rt: 55

How did O=P(O)(CCc1ccccn1)CN1CCOCC1 do in these assays?
tim10-1 inh: inactive; V-ATPase pH: inactive; NALP1 inh: 39; tim23-1 inh: inactive; NLRP3 yeast inh: inactive; TIM10 inh: inactive

How did CCOc1ccc(C(C(=O)NC(C)(C)C)N(CCOC)C(=O)CCC(=O)Nc2ccccn2)cc1 (configuration not stated) do in these assays?
tim10-1 inh: inactive; V-ATPase pH: inactive; NALP1 inh: inactive; tim23-1 inh: inactive; NLRP3 yeast inh: inactive; TIM10 inh: inactive

How did CCc1ccc(C(=O)NNc2ccc(F)cc2)cc1 do in these assays?
tim10-1 inh: inactive; V-ATPase pH: inactive; NALP1 inh: inactive; tim23-1 inh: inactive; NLRP3 yeast inh: inactive; TIM10 inh: inactive

Results for Cc1nc(N2CCN(Cc3ccc4c(c3)OCO4)CC2)c2oc3ccccc3c2n1 ?
V-ATPase pH: inactive

Results for CCc1ccc(C(=O)NNc2cc(Cl)ccc2Cl)cc1 ?
tim10-1 inh: inactive; V-ATPase pH: inactive; NALP1 inh: inactive; tim23-1 inh: inactive; NLRP3 yeast inh: 65; TIM10 inh: inactive; NALP3 confirm: 66; Casp1-ASC yeast: 61; NALP3 yeast rt: 60

Results for Cc1ccccc1NC(=O)c1ccc(Nc2c([N+](=O)[O-])cc([N+](=O)[O-])c3ccccc23)cc1 ?
tim10-1 inh: inactive; V-ATPase pH: inactive; NALP1 inh: inactive; tim23-1 inh: inactive; NLRP3 yeast inh: 56; TIM10 inh: inactive; NALP3 confirm: inactive

Results for COc1ccccc1N1CCNC(C)C1=O (configuration not stated) ?
tim10-1 inh: inactive; V-ATPase pH: inactive; NALP1 inh: inactive; tim23-1 inh: inactive; NLRP3 yeast inh: inactive; TIM10 inh: inactive

What do the screens show for `CCn1c(O)c(C=Nc2ccccc2)sc1=S`?
tim10-1 inh: inactive; NALP1 inh: inactive; tim23-1 inh: inactive; NLRP3 yeast inh: 54; TIM10 inh: inactive; NALP3 confirm: 58; Casp1-ASC yeast: 56; NALP3 yeast rt: 60

Results for CCN1/C(=C/C=C/C=C/C=C/c2sc3ccccc3[n+]2CC)Sc2ccccc21 ?
tim10-1 inh: inactive; V-ATPase pH: inactive; NALP1 inh: 39; tim23-1 inh: inactive; NLRP3 yeast inh: inactive; TIM10 inh: inactive

Results for Cc1ccc2oc(/N=C(\N)NC(=O)C(C)(C)C)nc2c1 ?
tim10-1 inh: inactive; V-ATPase pH: inactive; NALP1 inh: inactive; tim23-1 inh: inactive; NLRP3 yeast inh: 71; TIM10 inh: inactive; NALP3 confirm: 58; Casp1-ASC yeast: inactive; NALP3 yeast rt: inactive

What do the screens show for `O=C(Nc1cccc(F)c1)C1CCCN(S(=O)(=O)c2ccc(-n3cnnn3)cc2)C1` (configuration not stated)?
tim10-1 inh: inactive; V-ATPase pH: inactive; NALP1 inh: inactive; tim23-1 inh: inactive; NLRP3 yeast inh: inactive; TIM10 inh: inactive

Results for c1ccc(-c2ccc(-c3ccccn3)s2)nc1 ?
tim10-1 inh: inactive; V-ATPase pH: inactive; NALP1 inh: inactive; tim23-1 inh: inactive; NLRP3 yeast inh: 52; TIM10 inh: inactive; NALP3 confirm: 56; Casp1-ASC yeast: inactive; NALP3 yeast rt: inactive

What do the screens show for `Cc1ccc(S(=O)(=O)CCC(=O)OCC(=O)N2CCN(c3ccccc3)CC2)cc1`?
tim10-1 inh: inactive; V-ATPase pH: inactive; tim23-1 inh: inactive; NLRP3 yeast inh: inactive; TIM10 inh: inactive

Results for Cc1cc(NC(=O)COC(=O)c2ccccc2[N+](=O)[O-])no1 ?
tim10-1 inh: inactive; V-ATPase pH: inactive; NALP1 inh: inactive; tim23-1 inh: inactive; NLRP3 yeast inh: inactive; TIM10 inh: inactive

What do the screens show for `CCN1CCN(C(=O)c2cc(COc3ccc(F)c(F)c3)on2)[C@@H](C)C1=O`?
V-ATPase pH: inactive

What do the screens show for `O=C(O)c1cn[nH]c1-c1cccc([N+](=O)[O-])c1`?
tim10-1 inh: inactive; V-ATPase pH: inactive; NALP1 inh: inactive; tim23-1 inh: inactive; NLRP3 yeast inh: inactive; TIM10 inh: inactive

What do the screens show for `C1=C(c2ccccc2)CCN(c2nc3ccccc3n3cnnc23)C1`?
tim10-1 inh: inactive; V-ATPase pH: inactive; NALP1 inh: 41.3; tim23-1 inh: inactive; NLRP3 yeast inh: inactive; TIM10 inh: inactive

How did O=C(c1ccc2c(c1)OCO2)[C@@H]1[C@@H]2C(=O)N(C3CCCCC3)C(=O)[C@@H]2C2c3ccccc3C=CN21 (some centres not stated) do in these assays?
V-ATPase pH: inactive; NALP1 inh: inactive
